In assay [1] the target is Cellular tumor antigen p53 (Homo sapiens) (UniProt P04637). Briefly: Primary qHTS for small molecule compounds that upregulate eGFP-tagged delta133p53alpha (in N-terminal) cells. (AID 2060322). Also: nearly all actives have a fitted effect of over 75% in size. Also: potency is read from the fitted curve at half-maximal effect.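 As to activation: cells pre-induced with doxycycline then dosed without doxycycline; 0% = DMSO vehicle and 100% = reference activator.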 The following applies: NCI-H358 eGFP-delta133p53alpha fluorescence, 24 h; activation: hits give high values. The method, boiled down: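 NCI-H358 cells pre-induced 24 h with 10 ng/ml doxycycline for eGFP-delta133p53alpha, plated dox-free and exposed 24 h at 37C to titrated compounds. Fixed, Hoechst-stained; gated GFP peak intensity by laser scanning cytometry, normalized to DMSO (0%) and 57.5 uM 5-azacytidine (100%).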
Background: qHTS replaces the single test concentration by a dilution series.

For assay [2], the target named is Aldehyde dehydrogenase, mitochondrial (Homo sapiens) (UniProt P05091). Briefly: qHTS for Inhibitors of the Aldehyde Dehydrogenase Family (ALDH2) Primary screen (AID 2061308).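 Also: plate controls were vehicle for no effect and reference inhibitor for full effect; nearly all actives have a fitted effect of over 55% in size.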 The conditions noted are these: ALDH2 enzyme inhibition qHTS, 1536-well; series mostly up to 56 µM.
Assay [3] concerns the target Retinaldehyde dehydrogenase 3 (Homo sapiens) (UniProt P47895). Briefly: qHTS for Inhibitors of the Aldehyde Dehydrogenase Family (ALDH1A3) Validation screen (AID 2061312). Also: nearly all actives have a fitted effect of over 45% in size. Also: potency is read from the fitted curve at half-maximal effect. The conditions noted are these: ALDH1A3 enzyme inhibition qHTS validation, fluorescence; series mostly up to 84.7 µM.
Assay [4] shares this target. Description: qHTS for Inhibitors of the Aldehyde Dehydrogenase Family (ALDH1A3) Primary screen (AID 2061315).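 Also: plate controls were DMSO vehicle for no effect and reference inhibitor for full effect.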 The following applies: ALDH inhibition qHTS; series mostly up to 56 µM.
Assay [5] can be described thus: BET inhibitor-based combinations targeting novel dependencies in MECOM-rearranged (r) AML: SET-2 cell line (AID 2202231). Also: nearly all actives have a fitted effect of over 35% in size. Also: potency is read from the fitted curve at half-maximal effect.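 As to viability: plate controls were DMSO treated cells for no effect and wells without cells for full effect.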 The following applies: SET-2 AML cells viability, CellTiter-Glo luminescence, 48 h; viability: hits give low values, concentration not given here. The gist of the method:
(§1)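 AML cell lines seeded at 500 cells/well, treated with 11-point dose curves for 48 h. Viability by CellTiter-Glo luminescence, normalised to DMSO and empty wells; activity expressed as AUC and per-cell-line Z-transformed AUC.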
Background: In ATP-based viability assays light output follows the ATP content of the culture.

Assay [6] can be described thus: BET inhibitor-based combinations targeting novel dependencies in MECOM-rearranged (r) AML: MV-4-11 cell line (AID 2202233). Also: nearly all actives have a fitted effect of over 45% in size. Also: potency is read from the fitted curve at half-maximal effect. The following applies: MV-4-11 AML viability, CellTiter-Glo luminescence, 48 h; series mostly up to 46 µM. The gist of the method: (§2)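 Cells at 500/well were exposed for 48 hr to MIPE v5.0 drugs as 11-point dose curves. Viability was read by CellTiter-Glo luminescence and normalized to DMSO and empty-well controls. Activity was expressed as AUC and per-cell-line Z-AUC.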

The nature of assay [7]: BET inhibitor-based combinations targeting novel dependencies in MECOM-rearranged (r) AML: HNT-34 cell line (AID 2202234). Also: nearly all actives have a fitted effect of over 35% in size. Also: potency is read from the fitted curve at half-maximal effect. The conditions noted are these: HNT-34 AML viability, CellTiter-Glo luminescence, 48 h; series mostly up to 46 µM. The method, boiled down:
as §2

Assay [8] in a line: BET inhibitor-based combinations targeting novel dependencies in MECOM-rearranged (r) AML: AML-191 cell line (AID 2202236; also: nearly all actives have a fitted effect of over 35% in size; also: potency is read from the fitted curve at half-maximal effect). The following applies: AML-191 viability, CellTiter-Glo luminescence, 48 h; series mostly up to 46 µM. The method, boiled down: as §1
A short description of assay [9]: BET inhibitor-based combinations targeting novel dependencies in MECOM-rearranged (r) AML: AML-194 cell line (AID 2202237; also: nearly all actives have a fitted effect of over 40% in size; also: potency is read from the fitted curve at half-maximal effect). The conditions noted are these: AML-194 (MECOM-r AML) viability, CellTiter-Glo, 48 h; series mostly up to 46 µM. The method, boiled down: as §1
The nature of assay [10]: BET inhibitor-based combinations targeting novel dependencies in MECOM-rearranged (r) AML: UCSD-AML1 cell line (AID 2202235). Also: nearly all actives have a fitted effect of over 40% in size. Also: potency is read from the fitted curve at half-maximal effect. The following applies: UCSD-AML1 AML cells viability, CellTiter-Glo, 48 h; series mostly up to 46 µM. The method, boiled down: as §2
The nature of assay [11]: BET inhibitor-based combinations targeting novel dependencies in MECOM-rearranged (r) AML: OCI-AML3 cell line (AID 2202232). Also: nearly all actives have a fitted effect of over 35% in size. Also: potency is read from the fitted curve at half-maximal effect. The following applies: CellTiter-Glo luminescence, 48 h; Potency: OCI-AML3 viability; series mostly up to 46 µM. The gist of the method:
as §1

Where “and” joins values, the source holds several entries; their conditions need not be identical. Equal entries are not always repeated. Inconclusive results are not listed. Values without a mark were called inactive. Calls of active or inactive are those of the source. Calls follow the shape of the dose curve; as a rule, active = well fitted curve in the direction sought with a large enough effect; inconclusive = small, poorly fitted or top-dose-only effect, or another doubt; inactive = no such curve, though single readings can be large; an effect the other way counts as inactive or inconclusive.

Chain of Cellular tumor antigen p53 (Homo sapiens) (P04637 whole entry, looked up): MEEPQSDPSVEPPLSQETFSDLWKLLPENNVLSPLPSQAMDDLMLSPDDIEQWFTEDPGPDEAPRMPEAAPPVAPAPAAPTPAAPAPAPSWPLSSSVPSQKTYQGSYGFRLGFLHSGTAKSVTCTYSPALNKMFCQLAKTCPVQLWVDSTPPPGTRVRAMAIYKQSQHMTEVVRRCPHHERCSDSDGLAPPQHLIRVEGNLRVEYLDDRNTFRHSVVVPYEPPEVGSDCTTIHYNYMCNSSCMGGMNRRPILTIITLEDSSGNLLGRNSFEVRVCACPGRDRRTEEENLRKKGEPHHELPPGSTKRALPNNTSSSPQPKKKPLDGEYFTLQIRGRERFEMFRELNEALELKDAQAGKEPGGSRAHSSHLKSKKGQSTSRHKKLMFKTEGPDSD

With `O=C(O)Cn1nnc(-c2cc(N3CCC(Oc4cc(F)ccc4Br)CC3)no2)n1`, the activation in [1] was 22.3% and 6.21%. Also, the Potency entry in assay [2], in assay [3], in [4], in assay [6], in assay [7] and in [8] was “inactive” throughout. For the same compound, the Potency entry in assay [9] was “inactive”. Moreover, the viability (as a rule, a read-out of living cells in per cent, often relative to untreated cells) in assay [5] was 127%.
For `CCCN1CCN(c2ccc(C(=O)NC3(C(=O)NCC#N)CCCCC3)cc2)CC1`, the activation in [1] was -6.68%. For the same compound, the Potency result in [2], in [3], in [4], in assay [6], in assay [7] and in assay [10] was “inactive” each time. The Potency entry in [8] and in assay [9] was “inactive” each time. Moreover, the viability in [5] is 102%.
With `OC(c1ccc(-c2ccc(CN3CCN(Cc4ccncc4)CC3)cc2)c(F)c1)(C(F)(F)F)C(F)(F)F`, the activation in assay [1] is -11%. Further, the Potency result in [2], in assay [3], in [4], in assay [7], in [10] and in [9] was “inactive” throughout. For the same compound, the viability in assay [5] was 101%. Also, the Potency in assay [6] was 8.33 µM (active); in assay [8], 9.34 µM (active).
Consider `Cn1cncc1C(N)(c1ccc(Cl)cc1)c1ccc2c(c1)c(-c1cccc(Cl)c1)cc(=O)n2C` (configuration not stated), for which the Potency is 26.9 µM (active) in assay [1]; 14.8 µM (active) in [5]; 5.25 µM (active) in [6]; 0.263 µM (active) in [7]; 0.372 µM (active) in [10]; 4.17 µM (active) in [8]. For the same compound, in assay [9], the Potency was 20.9 µM (active). Moreover, the Potency entry in [2], in [3] and in assay [4] was “inactive” in each case.
On to `CN1CC[C@@H](NC(=O)Nc2ccc(C#N)cc2)C[C@@H]1c1nc2ccccc2[nH]1`, for which the activation in [1] was -0.477%. Moreover, the Potency entry in assay [2], in assay [4], in assay [11], in assay [10], in assay [8] and in assay [9] was “inactive” throughout. Besides, in assay [3], the Potency is 3.98 µM (active). Further, the viability in [5] was 117%.
For the compound `COc1cc(CCc2cc(NC(=O)c3ccc(N4C[C@@H](C)N[C@@H](C)C4)cc3)n[nH]2)cc(OC)c1`, the activation in [1] is 1.33% and -3.34%. Also, the Potency entry in assay [2], in [3] and in assay [4] was “inactive” in each case. Also, the Potency in assay [5] is 20.9 µM (active); in assay [11], 18.6 µM (active); in [7], 7.42 µM (active); in [10], 7.42 µM (active); in assay [8], 16.6 µM (active); in assay [9], 14.8 µM (active).
Regarding `CC(C)(OCc1nn(Cc2ccccc2)c2ccccc12)C(=O)O`, the activation in [1] is -10.7% and 1.91%. Also, the Potency entry in assay [2], in [3], in assay [4], in [6], in assay [7] and in assay [10] was “inactive” throughout. Moreover, the Potency entry in assay [8] and in [9] was “inactive” each time. For the same compound, the viability in assay [5] was 104%.
With `COc1ccc2nc3n[nH]c(C)c3c(NCCOCCO)c2c1`, the activation in assay [1] is 6.21%. In addition, the Potency entry in [2], in [3], in [4], in [11], in assay [7] and in assay [10] was “inactive” throughout. Moreover, the Potency entry in assay [8] and in assay [9] was “inactive” throughout. Further, the viability in [5] is 97%.
Take `O=C(c1cc(Cc2n[nH]c(=O)c3ccccc23)ccc1F)N1CCN(C(=O)C2CC2)CC1`: in assay [1], the activation was 8.16% and -16.2%. In addition, the Potency entry in assay [2], in assay [3] and in assay [4] was “inactive” each time. Further, the viability in [5] is 80.3%. Also, the Potency in assay [6] was 8.33 µM (active).
As to `Cc1cc(OCc2nnc(SC3CCCC3)n2-c2cccnc2)ccc1-c1ccc(S(C)(=O)=O)cc1`, the Potency in assay [1] is 6.75 µM (active); in assay [5], 6.61 µM (active); in assay [11], 3.72 µM (active); in assay [10] it was 5.9 µM (active); in [8] it was 8.33 µM (active). Besides, the Potency result in assay [2], in assay [3] and in assay [4] was “inactive” throughout.
As to `CNC(=O)c1ccc(-c2cnc3ncc(Cc4ccc5ncccc5c4)n3n2)cc1F`, the activation in assay [1] was -4.61% and -7.16%. Moreover, the Potency result in assay [2], in [3], in assay [4], in assay [11], in [10] and in [9] was “inactive” in each case. Also, the viability in assay [5] was 95.9%. Also, the Potency in assay [7] was 18.6 µM (active).
Consider `CCC(CC)C(c1ccc(Nc2nc3ccccc3s2)cc1)n1cncn1` (configuration not stated), for which the activation in assay [1] is 17.2%. In addition, the Potency entry in assay [2], in assay [3], in [4] and in assay [10] was “inactive” each time. Further, the Potency in assay [5] was 20.9 µM (active); in [11], 11.8 µM (active); in assay [8], 16.6 µM (active).
On to `Cn1cc(-c2ccc(F)c(C(F)(F)F)c2)nc1C1CCN(c2ncnc3[nH]ncc23)CC1`, for which the activation in assay [1] is 10%. For the same compound, the Potency result in assay [2], in assay [3], in [4], in assay [10] and in assay [9] was “inactive” in each case. The viability in [5] is 96.6%. For the same compound, the Potency is 0.742 µM (active) in assay [11] and 20.9 µM (active) in assay [8].
As to `CCNCc1nc2c(N)nc3ccccc3c2n1CC(C)(C)O`, in assay [1], the activation was -0.477%. For the same compound, the Potency entry in assay [2], in assay [3], in assay [4] and in assay [10] was “inactive” each time. Besides, the viability in assay [5] was 94.4%. The Potency in [6] is 20.9 µM (active).
Consider `CNC(=O)c1ccc(N2C(=S)N(c3cnc(C#N)c(C(F)(F)F)c3)C(=O)C23CCC3)cc1F`, for which, in assay [1], the activation is -16.4% and 8.59%. Also, the Potency result in assay [2], in assay [3], in [4], in assay [6], in assay [7] and in assay [10] was “inactive” each time. For the same compound, the Potency result in assay [8] and in assay [9] was “inactive” throughout. The viability in [5] is 98%.
With `O=C(C(c1ccccc1)c1ccccc1)N1CCN(CC(O)COc2cccc3ncccc23)CC1` (configuration not stated), in [1], the activation is 4.77%. In addition, the Potency entry in [2], in assay [3] and in assay [4] was “inactive” each time. In addition, the Potency in assay [5] was 20.9 µM (active); in [11], 11.8 µM (active); in assay [8], 18.6 µM (active).
Take `COCCOc1ccc(N2CCN(CCn3ncc4c3nc(N)n3nc(-c5ccco5)nc43)CC2)cc1`: in assay [1], the activation was 6.21%. Besides, the Potency entry in assay [2], in assay [3], in [4], in assay [11], in assay [7] and in assay [10] was “inactive” each time. The Potency result in assay [8] and in [9] was “inactive” in each case. For the same compound, the viability in assay [5] is 113%.

The record behind these values is PubChem BioAssay (NCATS).
